Compound activity (PubChem BioAssay)
FMDV inh – blocks foot and mouth disease virus; FMDV antiviral cell-based qHTS; Potency, µM (doses to about 57.9 µM), for inactives: at the top dose activity change, negative = inhibition, most hits filed as inhibitors; 410,000 tested, 1.2% active; AID 1159524; calls by dose curve; tested in HEK293T cells; also: read-out not given here; potency is read from the fitted curve at half-maximal effect; nearly all actives have a fitted effect of over 45% in size
LASV entry inh – blocks Lassa virus binding to or entry into cells. Lassa virus pseudotype entry inhibition, cell reporter. Potency, µM (top dose mostly 37.9 µM), without a hit: at the highest dose activity change, negative = inhibition, hits mostly inhibitors. 300,000 tested, 1.2% active; calls by dose curve; tested in HEK293 cells; also: potency is read from the fitted curve at half-maximal effect; nearly all actives have a fitted effect of over 50% in size
Marburg entry inh – inhibitors of Marburg virus binding or cell entry | AID 540276 | Marburg virus pseudotyped entry inhibition, cell reporter | 300,000 tested, 1.8% active | Potency, µM (titrated, usually from 37.8 µM), for the others: top-dose activity change, negative = inhibition, actives largely listed as inhibitors; calls by dose curve; tested in HEK293 cells; also: potency is read from the fitted curve at half-maximal effect
HCMV antiviral – blocks human cytomegalovirus replication; HFF cells, HCMV-luciferase reporter, 72 h; active compounds read low; activity change, negative = inhibition, % at 57.5 µM; 410,000 tested, 4.5% active; in the data active = activity change below about -60%; inconclusive = no clear call, values can overlap the other calls; inactive = above about -39%
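Two compound doses tested in HFFs infected with HCMV-luciferase, MOI 1 PFU/cell, 72 h at 37C. Lysate luminescence read with OneGlo; data normalized against buffer-only and 10uM Salinomycin inhibitor controls.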
* marks the source's active call; other numbers are inactive results; ? = inconclusive; / = no result shown; + = active, no number; [ ] = remark or other dose. In the library only some 6.2% were active in any assay of this set; here they are far more common. % is scaled to controls: 0 for no effect and ±100 for the full control effect.

SMILES | FMDV inh | LASV entry inh | Marburg entry inh | HCMV antiviral
CCOc1ccc(OCC)c(S(=O)(=O)NC2CC(C)(C)NC(C)(C)C2)c1 | 83% | ? | ? | -16
COC(=O)c1ccc(-c2ccc(Cl)cc2)nc1C | -38% | ? | ? | 57
COc1ccc(NC(=O)COC(=O)c2cccn2C)cc1S(=O)(=O)N1CCCCC1 | -18% | 9%[46.1 µM] | ? | -69*
O=C(O)CCc1ccc(-c2ccc(Cl)cc2)n1CCC(=O)O | / | 14% | 6% | -32
COc1ccccc1-c1c(C)nn2c(N3CCCCCC3)cc(C)nc12 | 28µM* | ? | ? | -96*
O=S1CCCSC1c1cccnc1 (centres undefined) | 3% | -15%[14.3 µM] | -8% | 19
Cc1cccc(OCCCC(=O)NNC(=O)c2ccccn2)c1 | 1% | / | / | 17
C[n+]1c(/C=C/c2ccc(O)cc2)ccc2ccccc21 | 56% | 17% | ? | -19
O=C(COC(=O)C1(c2ccccc2F)CCCC1)NCc1ccc2c(c1)OCO2 | 0% | ? | -7% | -60*
Cc1cc(C(=O)NNc2ccc(C)c(C)c2)no1 | 18% | / | / | 45
O=C(c1ccccc1C(=O)N1CCN(c2ccccc2F)CC1)N1CCN(c2ccccc2F)CC1 | -24% | -5% | -1% | -10
Cc1cc(Br)c(S(=O)(=O)NCc2ccncc2)cc1C | -3% | ? | ? | -82*
CC1CCC(C(C)C)C(OC(=O)Cn2c(-c3ccc(Cl)cc3)[n+](C)c3ccccc32)C1 (centres undefined) | ? | / | / | -100*
COc1ccc(-c2[nH]nc3nc(N4CCN(C(=O)c5ccoc5)CC4)cc(C(F)(F)F)c23)cc1 | ? | / | / | -77*
CC(O)(c1cccc(F)c1)c1nc(-c2cccc(C(F)(F)F)c2)cs1 (centres undefined) | -10% | / | / | 6
Cc1ccc(Cc2c(C)nc3nc(SCC(=O)NCCCN4CCCCCC4)nn3c2C)cc1 | -9% | 7%[46.1 µM] | ? | ?
c1cn(-c2ncnc3ccc(-c4ccoc4)cc23)cn1 | 28µM* | / | / | /
O=C(O)CCCCCN1C(=O)CSC1=S | 0% | ? | ? | -81*
CC(=O)Nc1ccc(NC(=O)c2sc(-c3ccccc3)nc2C)cc1 | -14% | ? | ? | -26
C1CCC(N=C(NC23CC4CC(CC(C4)C2)C3)N2CCOCC2)CC1 | -23% | -33% | 10µM* | /
COC(CNC(=O)C1CCN(C(=O)c2cc3oc(C)cc3n2Cc2c(F)cccc2Cl)CC1)OC | 0% | ? | ? | -67*
Cc1cc(NC(=O)COC(=O)c2c(Cl)cccc2Cl)no1 | -12% | / | / | -68*
COc1cc(/C=N/O)ccc1OCc1ccc(Cl)cc1 | / | / | / | 137
COC(=O)c1nnn(CC(=O)Nc2cc(F)ccc2F)c1C(=O)OC | -12% | -1%[46.1 µM] | 5%[46.1 µM] | -109*
COc1cccc(C(C)(O)c2nc(-c3ccc(OC)nc3)cs2)c1 (centres undefined) | ? | / | / | -62*
SMILES | FMDV inh | LASV entry inh | Marburg entry inh | HCMV antiviral
CCCCNS(=O)(=O)c1ccc(OCC(=O)N2CCN(Cc3ccc4c(c3)OCO4)CC2)cc1 | -21% | / | / | -83*
c1nc(NCCN2CCOCC2)c2c3c(sc2n1)CCCCC3 | -15% | -7% | -4% | 1
CCCCCS(=O)(=O)c1oc(-c2cccs2)nc1S(=O)(=O)c1ccc(C)cc1 | 28µM* | -10%[46.1 µM] | -1%[46.1 µM] | -88*
CCN(Cc1nc2ccccc2c(=O)[nH]1)C(=O)c1cccc(OCc2c(C)noc2C)c1 | ? | ? | ? | -100*
Cc1csc(CNc2ncnc3ccc(-c4ccoc4)cc23)c1 | -29% | / | / | -86*
Cc1cc(Cl)nc2ccc(Cc3ccc4nc(Cl)cc(C)c4c3)cc12 | ? | / | / | 37
CCC(C)S(=O)(=O)c1oc(-c2ccc(F)cc2)nc1S(=O)(=O)c1ccc(F)cc1 (centres undefined) | ? | ? | ? | -100*
O=C(C1CC1)N(CCc1ccccc1)Cc1nc2ccccc2c(=O)[nH]1 | 28µM* | -28% | 4% | -9
CCOC(=O)c1c(C)[nH]c(C(=O)Nc2ccc(NC(C)=O)cc2)c1C | -17% | -3% | ? | -65*
CCN(CC)CC#CCC(O)(c1ccccc1)c1ccccc1 | -16% | -28% | ? | -2
C[C@H]1O[C@@H](OC2CC[C@]3(C=O)[C@H]4CC[C@]5(C)[C@@H](C6=CC(=O)OC6)CC[C@]5(O)[C@@H]4CC[C@]3(O)C2)CC2OC(C)(C)OC21 (some centres undefined) | ? | / | / | -97*
COC(=O)c1[nH]c2ccc(Cl)cc2c1NC(=O)CN1CCc2cc(OC)c(OC)cc2C1 | ? | ? | ? | 58
CCOc1ccc(S(=O)(=O)n2ccc(C)n2)cc1 | -5% | -2%[46.1 µM] | 4%[46.1 µM] | -1
c1ccc(-c2csc3ncnc(NCCN4CCOCC4)c23)cc1 | 22µM* | -29% | -12% | -77*
CN1/C(=C\C=C2C(=O)NC(=S)NC2=O)C(C)(C)c2ccccc21 | -18% | -22%[46.1 µM] | ? | -20
CCOC(=O)C1CCN(C(=O)CSc2cc(=O)n(CC)c3ccccc23)CC1 | 14% | -22%[14.3 µM] | 0% | 6
CCOC(=O)C(C)Sc1nc2c(c(=O)[nH]c(=O)n2C)n1C/C=C(/C)Cl (centres undefined) | -27% | -26% | -31% | 44
CCCCN=C[C@]12CCC(O)CC1(O)CCC1[C@@H]2CC[C@]2(C)[C@H](C3C=CC(=O)O3)CCC12O (some centres undefined) | -24% | ? | 3.5µM* | -97*
CC(=O)Nc1ccc(NC(=O)CSc2nc3ccccc3nc2N2CCC(C)CC2)cc1 | 9% | ? | 1%[46.1 µM] | -7
CCc1n[nH]c(=S)n1/N=C/c1ccc(NC(C)=O)cc1 | 5% | ? | 1% | 26
O=[N+]([O-])c1ccc2nc(-c3ccc(Cl)cc3)[nH]c2c1 | -8% | ? | ? | -62*
CCC(=O)Nc1ncc2c(n1)CC(c1ccco1)CC2=O (centres undefined) | / | 18% | 1% | 8
O=C(NC1CCCCC1)C(c1c(F)cccc1Cl)N(C(=O)c1csnn1)C1CC1 (centres undefined) | 0% | 13% | -6%[46.1 µM] | -30
CCCCCCCCCCOC(=O)Cn1c(COc2ccc(Cl)cc2)[n+](C)c2ccccc21 | ? | / | / | -40
O=C(CCCCCN1C(=O)CCC1=O)Nc1ccc(Cl)c(C(F)(F)F)c1 | ? | -32%[14.3 µM] | 1% | -64*
SMILES | FMDV inh | LASV entry inh | Marburg entry inh | HCMV antiviral
O=C(COc1ccc(S(=O)(=O)N2CCOCC2)cc1)NCc1ccco1 | -5% | 2% | 18% | 5
Cc1nnc(SCC(=O)N2CCC(c3noc4ccc(F)cc34)CC2)s1 | -22% | 0% | 5% | -70*
O=c1cc(O)nc(SCc2ccccc2)[nH]1 | 4% | 17% | 14% | 4
COc1ccc(NC(=O)COc2ccccc2Cl)cc1S(=O)(=O)N1CCCCC1 | -6% | ? | ? | ?
CN(C)CCCNc1ncnc2scc(-c3ccccc3)c12 | -12% | -9% | ? | -10
N#Cc1ccc(/C=C/C(=O)c2cccnc2)cc1 | 40µM* | ? | ? | 9
Cc1cnc(C(=O)OCC(=O)Nc2oc(-c3ccccc3)c(-c3ccccc3)c2C#N)cn1 | ? | -5% | -13% | -7
CC1CCC(C(C)C)C(OC(=O)Cn2c(-c3ccc(Br)cc3)[n+](C)c3ccccc32)C1 (centres undefined) | ? | ? | ? | -99*
